Measurements: PubChem BioAssay (NCATS)
Results filed as inconclusive are left out. Activity calls are given as the source filed them. The call rests on the fitted dose curve; in most records, active means well fitted cell-killing curve with a large enough effect; inconclusive means small, poorly fitted or top-dose-only effect, or effect the other way; inactive means flat fitted curve, though single readings scatter.

How the values were obtained:
Test in all cases: Primary qHTS to identify gynecologic anti-cancer compounds using libraries of approved drugs and bioactive compounds (AID 1345084); further: nearly all actives have a fitted effect of over 55% in size
[1] = test system: C33A; details: Gynecologic cancer cell panel viability, ATPlite luminescence, 48 h; series mostly up to 57.5 µM
In short: (§1)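 48 h compound exposure at 37 C, 5% CO2; five-point qHTS. ATPlite luminescence readout of cell ATP.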

[2] = test system: CAOV3; details: Gynecologic cancer cell panel viability, ATPlite luminescence, 48 h; series mostly up to 57.5 µM
In short: as §1

[3] = test system: CASKI; details: Gynecologic cancer cell panel viability, ATPlite luminescence, 48 h; series mostly up to 57.5 µM
In short: as §1

[4] = test system: Es-2; details: Gynecologic cancer cell panel viability, ATPlite luminescence, 48 h; series mostly up to 57.5 µM
In short: as §1

[5] = test system: HeLa; details: Gynecologic cancer cell panel viability, ATPlite luminescence, 48 h; series mostly up to 57.5 µM
In short: as §1

[6] = test system: Hek293T; details: Gynecologic cancer cell panel viability, ATPlite luminescence, 48 h, control line for the selectivity index; series mostly up to 57.5 µM
In short: as §1

[7] = test system: JEG-3; details: Gynecologic cancer cell panel viability, ATPlite luminescence, 48 h; series mostly up to 57.5 µM
In short: as §1

[8] = test system: Tov-21-G; details: Gynecologic cancer cell panel viability, ATPlite luminescence, 48 h; series mostly up to 57.5 µM
In short: as §1

[9] = test system: Tov112D; details: Gynecologic cancer cell panel viability, ATPlite luminescence, 48 h; series mostly up to 57.5 µM
In short: as §1

[10] = test system: SKOV3; details: Gynecologic cancer cell panel viability, ATPlite luminescence, 48 h; series mostly up to 57.5 µM
In short: as §1

[11] = test system: PA-1; details: Gynecologic cancer cell panel viability, ATPlite luminescence, 48 h; series mostly up to 57.5 µM
In short: as §1

[12] = test system: OV90; details: Gynecologic cancer cell panel viability, ATPlite luminescence, 48 h; series mostly up to 57.5 µM
In short: as §1
On the % scale 0 is the no-effect control and ±100 the full control effect; potency means the concentration at half of the fitted maximal effect.

CCC(=C(c1ccc(OCCN2CCCC2)cc1)c1ccc(OCCN2CCCC2)cc1)c1ccccc1
inactive: Potency [1] | Potency [2] | Potency [3] | Potency [4] | Potency [5] | Potency [6] | Potency [7] | Potency [8] | Potency [9]

C=CC(C)(O)CC/C=C(\C)C(=O)OC1C(O)C(CO)OC(OC(=O)C23CCC(C)(C)CC2C2=CCC4C5(C)CCC(OC6OC(COC7OCC(OC(C)=O)C(O)C7OC7OC(COC(C)=O)C(O)C(O)C7OC(C)=O)C(O)C(O)C6OC6OCC(O)C(O)C6O)C(C)(C)C5CCC4(C)C2(C)C(O)C3O)C1OC1OCC(OC2OCC(O)C(OC3OCC(O)C(O)C3O)C2O)C(O)C1O (stereo not given)
inactive: activity change, negative = cytotoxicity [1] -0.479% [at 6.55 µM] | activity change, negative = cytotoxicity [2] -0.149% [at 6.55 µM] | activity change, negative = cytotoxicity [3] -8.72% [at 6.55 µM] | activity change, negative = cytotoxicity [4] -2.99% [at 6.55 µM] | activity change, negative = cytotoxicity [5] -14% [at 6.55 µM] | activity change, negative = cytotoxicity [6] -1.14% [at 6.55 µM] | activity change, negative = cytotoxicity [7] -2.85% [at 6.55 µM] | activity change, negative = cytotoxicity [10] 0.6% [at 6.55 µM] | activity change, negative = cytotoxicity [8] -26.1% [at 6.55 µM]

Cc1nc2cc(C(=O)NCc3ccccn3)nn2c(C)c1Cc1cccc(Cl)c1
inactive: Potency [1] | Potency [2] | Potency [3] | Potency [4] | Potency [5] | Potency [6] | Potency [7] | Potency [11] | Potency [8] | Potency [9]

COc1ccc(CNCc2cccc3ccccc23)cc1
inactive: Potency [1] | Potency [2] | Potency [3] | Potency [4] | Potency [5] | Potency [6] | Potency [7] | Potency [11] | Potency [10] | Potency [8] | Potency [9]

CCOC(=O)C1=Cc2ccc(C(F)(F)C(F)(F)F)cc2N=C(N)C1
inactive: Potency [1] | Potency [2] | Potency [3] | Potency [4] | Potency [5] | Potency [6] | Potency [12] | Potency [11] | Potency [10] | Potency [8] | Potency [9]

NC(N)=NC(=O)c1cnn(-c2cccc3ncccc23)c1C1CC1
inactive: Potency [1] | Potency [2] | Potency [3] | Potency [4] | Potency [5] | Potency [6] | Potency [7] | Potency [11] | Potency [8] | Potency [9]

O=C1COC2(CCN(S(=O)(=O)c3ccc(-c4ccc5cccnc5c4)cc3)CC2)CN1C1CC1
inactive: Potency [1] | Potency [2] | Potency [3] | Potency [4] | Potency [5] | Potency [6] | Potency [7] | Potency [11] | Potency [10] | Potency [8] | Potency [9]

O=C(Nc1ccc(Cl)cc1)Nc1cccc(-c2cccc(N3CCCC3)n2)c1
inactive: Potency [1] | Potency [2] | Potency [3] | Potency [4] | Potency [5] | Potency [6] | Potency [12] | Potency [11] | Potency [10] | Potency [8] | Potency [9]

CC(C)C[C@H](CO)Nc1nc(S[C@@H](C)c2ccccc2)nc2nc(N)sc12
inactive: Potency [1] | Potency [2] | Potency [3] | Potency [4] | Potency [5] | Potency [6] | Potency [12] | Potency [11] | Potency [10] | Potency [8] | Potency [9]

C#CCOc1ccc2c(c1)c(-c1ccc(C(C)C)cc1)nc(=O)n2C(C)C
inactive: Potency [1] | Potency [2] | Potency [3] | Potency [4] | Potency [5] | Potency [6] | Potency [7] | Potency [11] | Potency [10] | Potency [8] | Potency [9]

N#Cc1cnc2c(Cl)cc(NCc3cn(CCN4CCCCCC4)nn3)cc2c1Nc1ccc(F)c(Cl)c1
inactive: Potency [1] | Potency [2] | Potency [3] | Potency [4] | Potency [5] | Potency [6] | Potency [7] | Potency [8] | Potency [9]

CCOc1cc(C(C)(C)C)ccc1C1=N[C@@](C)(c2ccc(Cl)cc2)[C@@](C)(c2ccc(Cl)cc2)N1C(=O)N1CCN(CC(=O)N2CCOCC2)CC1
active: Potency [11] 10 µM
inactive: Potency [1] | Potency [2] | Potency [3] | Potency [4] | Potency [6] | Potency [7] | Potency [12] | Potency [10] | Potency [9]

CC(C)c1cccc(C(C)C)c1NC(=O)Nc1ccc(Sc2ccc([N+](=O)[O-])cc2)cc1
inactive: Potency [1] | Potency [2] | Potency [3] | Potency [4] | Potency [5] | Potency [7] | Potency [12] | Potency [11] | Potency [10] | Potency [8] | Potency [9]

C=C1CC[C@@H](O)[C@]2(C)C[C@H]3OC(=O)C(=C)[C@H]3CC12 (stereo not given in full)
inactive: Potency [1] | Potency [2] | Potency [3] | Potency [4] | Potency [5] | Potency [7] | Potency [12] | Potency [11] | Potency [10] | Potency [8] | Potency [9]

COc1ccc2c(NC(=O)Nc3cccc(C(F)(F)F)n3)ccnc2c1
inactive: Potency [1] | Potency [2] | Potency [3] | Potency [4] | Potency [5] | Potency [6] | Potency [12] | Potency [10] | Potency [8] | Potency [9]
